High-throughput results as filed in PubChem BioAssay.
RE007 growth inh: qHTS Assay for Inhibitors of the HIV-1 protein Vpr; S. pombe RE007 Vpr strain, BacTiter-Glo ATP luminescence, 24 h; Potency, µM (doses to about 92.2 µM), without a hit: at the top dose activity change, negative = less growth, usual class: inhibitors; actives 0.21% (n = 360,000); AID 651644, 2012; active means well fitted falling curve with a large enough effect; inconclusive means small, poorly fitted or top-dose-only effect; inactive means no such curve, though single readings can be large or run the other way; further: nearly all actives have a fitted effect of over 50% in size
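Fission yeast strain RE007, carrying one chromosomally integrated HIV-1 vpr copy, was seeded at OD 0.01 in PMG+AL medium with 23 nL pinned compound. After 24 h at 30 °C and 99% humidity, viability was read by BacTiter-Glo luminescence.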
Tb PYK inh: qHTS of Trypanosoma Brucei Inhibitors. TbPYK enzyme, Kinase-Glo Plus ATP luminescence, 45 min. Potency, µM (highest dose often 76.8 µM), for the others: top-dose activity, negative = inhibition, most hits filed as inhibitors. actives 0.12% (n = 410,000). AID 624173, 2012; further: nearly all actives have a fitted effect of over 50% in size
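Luminescence from Kinase-Glo Plus, added after a 45-minute room-temperature reaction, served as the end-point read-out. The enzyme and substrate were preincubated with compound before ADP (130 uM final) initiated turnover. Concentration-effect curves came from normalized qHTS data.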
Sm TGR inh: qHTS Assay for the Inhibitors of Schistosoma Mansoni Peroxiredoxins | AID 485364, 2010 | actives 3% (n = 360,000) | Potency, µM (series often up to 114 µM), without a hit: at the top dose activity change, negative = inhibition, most hits filed as inhibitors | purified TGR, DTNB reduction, TNB absorbance 405 nm; further: nearly all actives have a fitted effect of over 60% in size
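TGR 20 nM + NADPH 100 uM (dispensed conc.), cpd preinc 15 min RT; start with NADPH (500 uM addition) then DTNB (15 mM addition). Kinetic TNB absorbance, 405 nm filter. Four-parameter Hill fit across titration.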
FMDV inh: High Throughput Screening for Foot and Mouth Disease Virus Antivirals. FMDV antiviral cell-based qHTS. Potency, µM (highest dose often 57.9 µM), inactives show at the top dose activity change, negative = inhibition, actives largely listed as inhibitors. actives 1.2% (n = 410,000); calls by dose curve; tested in HEK293T cells; further: read-out not given here; nearly all actives have a fitted effect of over 45% in size
An asterisk follows results filed as active; ? = inconclusive; . = no result given. Only some compounds are listed: those with a hit (about 3.7% of all), similar ones and a draw of the others. Unless noted, the call rests on the fitted dose curve; in most records, active means well fitted curve in the direction sought with a large enough effect; inconclusive means small, poorly fitted or top-dose-only effect, or another doubt; inactive means no such curve, though single readings can be large; an effect the other way counts as inactive or inconclusive. On the % scale 0 is the no-effect control and ±100 the full control effect; potency means the concentration at half of the fitted maximal effect.

SMILES	RE007 growth inh	Tb PYK inh	Sm TGR inh	FMDV inh
CCC(C)Sc1ccc(-c2nc3ccccn3c2NCc2ccccc2)cc1OC (stereo not drawn)	-6%	-5%	.	40µM*
CC(=O)Nc1ccccc1C	0%	-8%	-2%	-19%
Cc1ccc(Cl)c(NC(=O)CCl)c1Cl	7%	0%	32µM*	-19%
Cc1nc2ccccc2n1CCc1nc2c3ccccc3nc(SCc3ccc(F)cc3)n2n1	.	3%	-6%	-13%
COc1ccc2c(c1)c(C(C)=O)c(C)n2CCc1ccccc1	2%	2%	-14%	14µM*
Cc1cc(C)nc(/N=C(\N)N2CCCCCC2)n1	-13%	-6%	2%	-4%
O=S(=O)(NCCc1csc2nc(-c3ccc(Cl)cc3)nn12)c1ccc2c(c1)OCCO2	.	-2%	13%	-21%
CCC(=NCc1ccco1)c1c(O)n(C)c(=O)n(C)c1=O	-16%	-2%	25µM*	-4%
O=C(Nc1ccc(Oc2ccccc2)nc1)C1CCCCN1Cc1ccc(O)cc1 (stereo not drawn)	.	.	32µM*	.
Nc1ccccc1SC(CC(=O)c1ccccc1)c1ccccc1 (stereo not drawn)	-28%	-15%	.	29%
NC(=NC1CCCCC1)c1ccc(Cl)cc1	-8%	0%	.	1.4µM*
Cn1cnc([N+](=O)[O-])c1Oc1cccc2ccccc12	-16%	4%	25µM*	28µM*
S=c1[nH]nc(-c2cc(-c3ccco3)[nH]n2)n1-c1cccc2ccccc12	-5%	?	11µM*	-18%
COc1ccc(C(C)=O)cc1COC(=O)c1ccc(N)c([N+](=O)[O-])c1	-18%	-1%	8.9µM*	?
CCOc1cc(NC(=O)CCl)c(OCC)cc1NC(=O)CCl	6%	1%	?	?
Cc1ccccc1S(=O)(=O)Cc1ccc(C(=O)O)o1	8%	0%	-31%	.
COc1cc(NC(=O)Cn2c(=O)n(C(C)C)c(=O)c3oc4ccccc4c32)cc(OC)c1	.	2%	-1%	-26%
CC(C)(CNC(=O)c1cnn(-c2nccc(-c3ccccc3F)n2)c1C1CC1)N1CCOCC1	.	.	.	-2%
COc1cccc(COC(=O)c2cc(S(=O)(=O)N3CCOCC3)ccc2Cl)c1OC	4%	2%	.	-22%
COc1cccc(C2(CC(=O)N3CCC(c4nc5ccccc5o4)CC3)CC(=O)N(C)C2=O)c1 (stereo not drawn)	.	.	.	25%
O=C(O)c1ccccc1/C=N/NC(=O)c1cc(-c2ccco2)nc2ccccc12	-8%	-6%	3.2µM*	-6%
Cc1ncc2c(c1CNC(=O)/C=C/c1cccs1)CCN(C(=O)c1cc(C(C)C)on1)C2	.	.	.	-9%
CN1CSC2=C(C#N)C(c3cccc(OCc4ccccc4)c3)CC(=O)N2C1 (stereo not drawn)	-5%	?	0%	-16%
CCOc1ccc(Nc2nc(N)nc(CCl)n2)cc1	2%	-7%	25µM*	13%
Cn1c(-c2sccc2OCc2ccc(Cl)cc2Cl)n[nH]c1=S	18%	3.5µM*	1%	-27%
SMILES	RE007 growth inh	Tb PYK inh	Sm TGR inh	FMDV inh
O=C(NCCN1Cc2ccccc2OC(c2ccsc2)C1)c1ccc2[nH]ccc2c1 (stereo not drawn)	.	.	.	1%
CCOC(=O)c1c(S(=O)(=O)N2CCC(C(=O)Nc3ccc(F)cc3F)CC2)c(C)n(C)c1C	.	0%	-3%	-2%
Cn1ccc(C(=O)NCC2CCC3(CCN(Cc4cc(F)cc(F)c4)CC3)O2)n1 (stereo not drawn)	.	.	.	-1%
CCC1=C/C(=C/c2sc3ccccc3[n+]2CC)CC(C)(C)C1	-12%	?	1.8µM*	?
Cc1nc(Nc2ccccc2)sc1-c1ccccc1	35µM*	-5%	1%	0%
COc1cc(Br)c(C[N+]2(CCOCCC3CCC4CC3C4(C)C)CCOCC2)cc1OC (stereo not drawn)	.	0%	.	.
CC(=O)c1cccc(NC(=O)c2noc3c2CSc2ccccc2-3)c1	.	-3%	11µM*	42%
COc1cc(CN2CCN(C(=O)CC(C)C)CC2)cc(OC)c1OC	7%	1%	8%	11%
CNC(=O)c1ccccc1Sc1ccc2c(/C=C/c3ccccn3)n[nH]c2c1	.	0%	.	.
Cc1ccc(-n2nnc3c(=O)n(CC(=O)NCc4ccco4)cnc32)cc1	9%	-7%	-25%	-14%
CC(C)CC(c1nnnn1Cc1ccco1)N1CCN(c2cccc(Cl)c2)CC1 (stereo not drawn)	-17%	-11%	-28%	?
CC(=O)Nc1ccc(NC2=Nc3ccccc3N3C2=Nc2c(c(C)nn2-c2ccccc2)C3c2ccccc2)cc1 (stereo not drawn)	2%	4%	16%	10µM*
CN(c1ccccc1)S(=O)(=O)c1cccc(C(=O)N2CCN(c3ccccn3)CC2)c1	-2%	2%	-2%	40µM*
COc1ccc(C(=O)N2CCN(Cc3cc(OC)c(O)c(OC)c3)CC2)cc1OC	-6%	5%	8.9µM*	.
COc1cc(-c2cnc3ccccc3c2)cc2c1OCCN(C(=O)Cn1nccc1C)C2	.	.	.	-10%
O=C(Nc1ccc(Br)cc1)c1cccc(N2C(=O)C3C4CCC(C4)C3C2=O)c1 (stereo not drawn)	3%	2%	-2%	40µM*
CCCN(CCC)C(=O)Cn1c(=O)n(-c2cccc(C)c2)c(=O)c2c1c1cc(OC)ccc1n2C	.	-6%	3%	0%
Cc1cc(C(=O)CN2CCCC2)c(C)n1-c1ccc(F)cc1	-9%	-4%	45µM*	-13%
Cc1cc(C(=O)CSc2nc3ccc(Cl)cc3[nH]2)c(C)n1CC1CCCO1 (stereo not drawn)	4%	-10%	-18%	14µM*
COc1ccccc1CCNC(=O)C(=O)NCC(c1cccs1)S(=O)(=O)c1ccc(C)cc1 (stereo not drawn)	.	0%	?	0%
O=C(Nc1ccc2oc(-c3cccnc3)nc2c1)c1cccnc1	4%	2%	-22%	13%
CCN1/C(=C/c2ccc3cc(C)cc(C)c3[n+]2CC)Sc2cc(C)ccc21	?	-16%	-18%	?
O=C(Nc1ccc2oc(-c3cccnc3)nc2c1)c1ccc(-c2ccc(Cl)cc2)o1	.	4%	32µM*	12%
COc1cc(/C=C2\SC(=O)N(c3ccccc3Cl)C2=O)cc([N+](=O)[O-])c1O	35µM*	-9%	-25%	?
COc1ccc(NC(=S)NC(NC(=O)CCl)C(Cl)(Cl)Cl)c([N+](=O)[O-])c1 (stereo not drawn)	-3%	-11%	2.8µM*	-30%
Cn1cnc(S(=O)(=O)Nc2ccccc2N2CCOCC2)c1	1%	-9%	2%	1%
N#Cc1cnn(-c2nc(SCc3ccccc3)nc3sc4c(c23)CCCC4)c1N	-16%	5%	-22%	-21%
Cn1c(=O)oc2cc(S(=O)(=O)N3CCCC(C(=O)NCc4ccc(F)cc4)C3)ccc21 (stereo not drawn)	.	5%	-2%	-9%
Cc1ccc(NC(=O)c2ccc(NCCCN3CCOCC3)c([N+](=O)[O-])c2)cc1Cl	-1%	-6%	-2%	32µM*
CCc1ccc(NC(=O)CSc2nc(C)c(C(=O)Nc3ccccc3)c(-c3ccc(OC)c(OC)c3)c2C#N)cc1	.	-9%	0%	6%
